Hit rate of the full screen: of about 370,000 compounds, about 3,000 (0.81%) were called active. The full list was thinned out, with actives kept by preference. Unmarked numbers belong to inactive results.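 The calls were made as follows: active = activity above about 14% (limit read from the data; passing the limit was not always enough); inactive = the rest.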

Consider 89 compounds from PubChem BioAssay AID1259318 (Sanford-Burnham Center for Chemical Genomics, 2017).

Chain of Nuclear receptor subfamily 1 group D member 1 (Homo sapiens) (P20393 whole entry, looked up): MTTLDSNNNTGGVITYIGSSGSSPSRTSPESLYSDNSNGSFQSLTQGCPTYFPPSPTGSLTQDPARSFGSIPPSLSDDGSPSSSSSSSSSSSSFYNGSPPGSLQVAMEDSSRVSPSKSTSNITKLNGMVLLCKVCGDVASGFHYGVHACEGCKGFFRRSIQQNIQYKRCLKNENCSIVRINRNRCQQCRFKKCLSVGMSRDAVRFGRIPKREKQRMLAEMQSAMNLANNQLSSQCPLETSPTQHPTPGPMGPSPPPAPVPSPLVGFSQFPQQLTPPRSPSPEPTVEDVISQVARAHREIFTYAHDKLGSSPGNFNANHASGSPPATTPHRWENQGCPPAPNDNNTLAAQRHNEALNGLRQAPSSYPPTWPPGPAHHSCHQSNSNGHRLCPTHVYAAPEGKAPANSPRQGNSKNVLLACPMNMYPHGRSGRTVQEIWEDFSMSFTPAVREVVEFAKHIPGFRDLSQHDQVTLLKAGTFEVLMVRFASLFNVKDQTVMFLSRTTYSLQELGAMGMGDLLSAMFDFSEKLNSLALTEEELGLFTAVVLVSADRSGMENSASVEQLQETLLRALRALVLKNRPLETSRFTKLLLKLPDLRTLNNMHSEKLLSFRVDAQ

The assay addresses Nuclear receptor subfamily 1 group D member 1 (Homo sapiens) (UniProt P20393). Description: Rev-erbα–DNA interaction modulation – biochemical, FITC-DNA, fluorescence polarization, uHTS, primary screen (AID 1259318).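 Also: 0% = DMSO wells with 35 nM protein and 100% = DMSO wells with 750 nM protein.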 The conditions noted are these: Rev-erbα–FITC-DNA binding, 90 min, at 10 µM, active compounds read high.
Regarding `Cc1ccccc1N1CCN(S(=O)(=O)c2ccc3ccccc3c2)CC1`, the activity is 3.07%.

`CON(C)S(=O)(=O)c1ccc2c(c1)NC(=O)C1CCCN21` (centres undefined): the activity is -3.22%.

Take `COc1cc(NC(=O)c2ccccc2NS(=O)(=O)c2ccc(Cl)s2)cc(OC)c1`: the activity is 0.46%.

Turning to `CCN(CC)C(=O)CSc1nnc(-c2cnccn2)n1-c1ccc(C)cc1`, the activity was 5.46%.

With `Cc1cc(Br)ccc1NC(=O)c1sc2ncn(CC(=O)N3CCN(c4ccccn4)CC3)c(=O)c2c1C`, the activity was 58.2% (active).

As to `C[C@@H]1CN([C@@H](C)CO)C(=O)c2cccc(NC(=O)Nc3cccc4ccccc34)c2O[C@H]1CN(C)S(=O)(=O)c1ccccc1F`, the activity is -2.31%.

For `O=C1NC(c2ccccc2)=NC1(Nc1ccccn1)C(F)(F)F` (centres undefined), the activity was -2.21%.

On to `CC(C)C(C)(C#N)NC(=O)CSc1nncn1-c1ccccc1` (centres undefined), for which the activity is 3.69%.

In the case of `O=C(Nn1cnc2ccccc2c1=O)c1ccc(F)cc1Cl`, the activity was -3.38%.

`CCOc1ccc(NC(=O)CSc2ncnc3c2sc2ccccc23)cc1`: the activity was 298% (active).

For the compound `COc1cc(OC)cc(-c2nc(=S)n3ccsc3n2)c1`, the activity was 14.2% (active).

Take `O=C(Nc1ccc(O)cc1)c1ccccc1O`: the activity is 3.46%.

For the compound `Cc1cc(Br)cn2c(Cc3ccccc3C(F)(F)F)c(C3CCCCC3)nc12`, the activity is -1.46%.

Turning to `CC1(C)CC2CC(C)(CN2c2ncnc3ccc(Br)cc23)C1` (centres undefined), the activity is 20.4% (active).

For the compound `CC1CC2C3CCC4=CC(=O)C=C[C@]4(C)[C@@]3(F)[C@@H](O)C[C@]2(C)[C@@]1(O)C(=O)CO` (some centres undefined), the activity is 0.08%.

As to `O=C1CC(c2cccc(F)c2)C2=C(CCCC2=O)N1` (centres undefined), the activity was 1.68%.

Consider `COc1ccc(S(=O)(=O)N2CCOCC2)cc1C(=O)NC1CCCCC1`, for which the activity was -1.23%.

For `CCC[C@H]1C(=O)CC[C@@]23CCCN2C(=O)CCC[C@@H]13`, the activity was -1.54%.

With `Cc1cc(NC(=O)CSC2=NS(=O)(=O)c3cc(Cl)ccc3N2)no1`, the activity is -5.75%.

In the case of `CCC(=O)O[C@]1(C(=O)CCl)[C@@H](C)CC2C3CCC4=CC(=O)C=C[C@]4(C)[C@@]3(F)[C@@H](O)C[C@@]21C` (some centres undefined), the activity is 0.94%.

Regarding `COc1ccc(C(=O)CSc2nnnn2C)c(OC)c1`, the activity is 1.25%.

As to `CC1=CC[C@H](C(C)(C)O)CC1`, the activity was 1.53%.

In the case of `CCCC(=O)Nc1ncnc2c1ncn2C1O[C@@H]2COP(=O)(O)O[C@H]2[C@H]1OC(=O)CCC` (some centres undefined), the activity is -3.72%.

On to `FC(F)(F)c1cccc(Cn2ccc3ccc(-c4ccc5ccn(Cc6ccccc6)c5c4)cc32)c1`, for which the activity is -9.95%.

As for `Cc1c(C=O)c2ccccn2c1C(=O)c1ccncc1`, the activity was -1.4%.

Turning to `CC(C)C(C)NC(=O)COc1nc2ccccc2nc1N(C)C1CCCCC1` (centres undefined), the activity was 62.5% (active).

Take `CC(C)(C)CC(C)(C)NCC(O)COCCOc1ccc(Br)cc1` (centres undefined): the activity was -2.77%.

`CSCC[C@H](NC(=O)N1CCn2c1nc1ccccc12)C(=O)NC1CCCCC1`: the activity is 0.83%.

Turning to `O=C1NS(=O)(=O)c2ccccc21`, the activity is 4.73%.

For `CCOc1ccccc1N1CCN(C(=S)Nc2ccc(S(N)(=O)=O)cc2)CC1`, the activity is -6.97%.

As to `Cc1cc(C(=O)OCC(=O)Nc2ccc(F)c(F)c2)c(C)o1`, the activity is 4.64%.

`CC(Sc1ccccc1F)C(=O)Nc1cccc(S(=O)(=O)N2CCOCC2)c1` (centres undefined): the activity was -3.07%.

`COC(=O)[C@]1(C)N[C@H](c2ccc(-c3ccc(Cl)c(Cl)c3)cc2)[C@@H]2C(=O)N(C)C(=O)[C@@H]21`: the activity is 2.33%.

On to `O=C(OCc1ccccc1)c1ccc(O)cc1`, for which the activity is -3.01%.

As to `CCCCCCCCCOC1OC(CO)C(O)C(O)C1NC(C)=O` (centres undefined), the activity was 1.37%.

`O=c1ccc2c(-c3ccccc3S(=O)(=O)O)c3ccc(O)c(O)c3oc-2c1O`: the activity is -56.3%.

In the case of `O=C(CC12CC3CC(CC(C3)C1)C2)NCc1ccco1`, the activity is -3.49%.

For the compound `CCC1(C)OC(=O)N(C)C1=O` (centres undefined), the activity is -3.1%.

On to `COc1cc(OC)c2c(-c3cccc(-c4cccc(N)c4)c3)cc(=O)oc2c1`, for which the activity was -9.12%.

In the case of `C=CCNC(=S)/N=c1/ccccn1Cc1ccccc1`, the activity was 3.96%.

Consider `CCCN(CCC)CCCNC(=O)CNC(=O)c1nn(-c2ccc(OC)cc2)c(=O)c2ccccc12`, for which the activity is 2.42%.

Turning to `Cc1c(Br)cc(C(=O)N2CCCCCC2)c(C)c1C`, the activity is -0.12%.

On to `FCOC(C(F)(F)F)C(F)(F)F`, for which the activity was 2.75%.

With `CC1CCCC(C)N1C(=O)COC(=O)COc1ccccc1C#N` (centres undefined), the activity is 8.28%.

As for `C=CCNC(=O)CC12CC3CC(C1)CC(CC(=O)NCC=C)(C3)C2`, the activity was 27.5% (active).

With `CN1/C(=c2/s/c(=C3/C(=O)N(c4ccccc4)NC3=Nc3ccccc3)n(C)c2=O)C(C)(C)c2ccccc21`, the activity is 42.5% (active).

Turning to `CN(CCc1ccccn1)S(=O)(=O)c1ccc2c3c(cccc13)C(=O)N2`, the activity was 1.1%.

As to `O=C(O)CCCCC(=O)O`, the activity is -0.86%.

With `CCN(CC)c1ccc2cc(C(N)=O)/c(=N\NC(=O)c3ccncc3)oc2c1`, the activity is 35.1% (active).

Consider `NC(=O)CC(NC(=O)Cc1ccc(Br)cc1)c1ccc(NC2CC3CCC2C3)c([N+](=O)[O-])c1` (centres undefined), for which the activity is -0.82%.

Regarding `C=C(C)C1CC=C(C)/C(=N/NC(=O)CCCNc2cccc(C)c2)C1` (centres undefined), the activity is -3.69%.

As to `Nc1nc(/C(=C/CC(=O)O)C(=O)N[C@@H]2C(=O)N3C(C(=O)O)=CCS[C@H]23)cs1`, the activity is -0.02%.

On to `c1ccc(-c2ccnc3nc(-n4cccc4)nn23)cc1`, for which the activity was -4.06%.

On to `O=C(Cn1c(=O)sc2ccccc21)Nc1ccc2c(c1)OCCO2`, for which the activity is 2.42%.

As to `O=S1(=O)c2ccc(N3CCN(Cc4ccccc4F)CC3)cc2Oc2ccccc2CN1Cc1cn(Cc2ccc(Cl)cc2)nn1`, the activity is -0.02%.

With `COc1ccc(S(=O)(=O)N2CCOCC2)cc1C(=O)Nc1nc2ccccc2s1`, the activity was 46.8% (active).

Take `O=C(CN1CCCc2ccccc21)NCc1ccc(F)cc1`: the activity was 0.36%.

For `O=C1c2ccccc2C(Nc2ccc3c(c2)OCCO3)N1Cc1ccco1` (centres undefined), the activity is -1.18%.

In the case of `CCCCC(=O)N[C@@H]1CC[C@@]23CCCN2C(=O)CCC[C@H]3[C@H]1C`, the activity is 1.41%.

Consider `Cc1nc2nc(SCC(=O)Nc3cccc(F)c3)[nH]c2cc1Br`, for which the activity was 43.6% (active).

Consider `COc1cccc(N2CCN(CC(=O)Nc3ccnn3C3CCCC3)CC2)c1`, for which the activity was 5.07%.

Turning to `CCOc1cccc(NC(=O)Cn2nc(-c3ccc4c(c3)OCCO4)ccc2=O)c1`, the activity was 52.4% (active).

For `Cc1ccc(C(=O)NC(C)C(c2cccs2)N2CCOCC2)cc1C` (centres undefined), the activity is -7%.

For `Cc1cc(NC(=O)COc2ccccc2C#N)no1`, the activity was 5.64%.

With `CCOC(=O)c1[nH]c2ccc(C)cc2c1N=C(C)N(C)C`, the activity is 0.97%.

As to `CN(C)S(=O)(=O)c1ccc(N2CCCC2)c(C(=O)Nc2ccc(Br)cc2F)c1`, the activity was 23.1% (active).

Regarding `CC[C@H](NC(=O)[C@H](Cc1ccccc1)NC(=O)[C@H]1O[C@@H](n2cnc3c(=O)[nH]c(N)nc32)[C@H](O)[C@@H]1O)c1ccccc1`, the activity was 1.57%.

As for `Cc1ccc2nc(C)c3c(c2c1)N(c1ccccc1)CC3`, the activity was 8.49%.

Turning to `CCOc1ccc(C)cc1S(=O)(=O)NC1CCCCCC1`, the activity was 4.62%.

As for `c1ccc(-c2cc(-c3nnc4sc(-c5ccccn5)nn34)[nH]n2)cc1`, the activity was 22.2% (active).

For the compound `CCCCN1CCN(C(=O)c2ccc3c(c2)NC(=O)C(C)(C)O3)CC1`, the activity is -3.01%.

As to `COc1ccc(S(=O)(=O)N2CCOCC2)cc1NC(=O)CSc1ncnc2ccccc12`, the activity was -2.02%.

In the case of `CCC(=O)Nc1ccc2c(c1)C(=O)N(C)[C@H]1CC[C@H](CC(=O)NCCOC)O[C@@H]1CO2`, the activity was 9.28%.

With `Cc1cccc(N(CC(=O)Nc2ccc(-c3nc4ccc(C)cc4s3)cc2)S(C)(=O)=O)c1`, the activity is 35.6% (active).

In the case of `O=C(Nc1cc(Cl)cc(Cl)c1)OCCN1CCCC12CCC(c1ccccc1)CC2` (centres undefined), the activity is -2.58%.

As to `COc1ccc(Cl)cc1NC(=O)C1CC(=O)N(c2ccc(F)cc2)C1` (centres undefined), the activity is -2.88%.

With `COc1ccccc1NC(=O)C(CC(=O)O)Cc1cc(C)cc(C)c1` (centres undefined), the activity was -2.91%.

`COc1ccc(CCNc2nc3ccc(C)cc3n3cnnc23)cc1OC`: the activity was 41.9% (active).

For `Cc1cc(Br)cn2c(Cc3ccccc3C(F)(F)F)c(-c3ccc(Cl)cc3)nc12`, the activity was 24.8% (active).

For `c1ccc2c(-c3nn4nnnc4c4ccccc34)cccc2c1`, the activity was 28.7% (active).

Regarding `C[C@H]1CCC/C=C/C(=O)c2c(O)cc(O)cc2CC(=O)O1`, the activity is -5.09%.

`COCc1c(C(=O)N/N=C/C2CC=CCC2)nnn1-c1nonc1N` (centres undefined): the activity was -3.01%.

As for `COc1ccc(C)cc1Nc1nc(C)nc2c1oc1ccccc12`, the activity is 53.9% (active).

Regarding `Cc1cc(N/C=C\C(=O)c2ccc(Cl)c(Cl)c2)no1`, the activity was 24.8% (active).

Consider `CCOc1cc(-c2noc(CCC(=O)N3CCOCC3)n2)ccc1OC`, for which the activity was -5.84%.

Turning to `CCOC(=O)c1c(NC(=O)CN2C(=O)NC3(CCC(C)CC3)C2=O)sc(C)c1CC` (centres undefined), the activity was 21.8% (active).

As for `CCC(C)NC(=O)C1c2ccccc2C(=O)N1Cc1ccccc1` (centres undefined), the activity was -2.38%.

For `CC1(C)C2CC[C@]3(C)C(C(=O)C=C4[C@@H]5C[C@@](C)(C(=O)O)CC[C@]5(C)CC[C@]43C)[C@@]2(C)CC[C@@H]1O` (some centres undefined), the activity is -5.93%.

As for `Cc1[nH]c2ccccc2c1SCC(=O)Nc1nccs1`, the activity is 4.6%.
